# This is a sample that favours compounds with a hit; in the whole collection about 1.8% have one here.
# pAkt inh: Akt phosphorylation inhibition; Neuro2A IGF-stimulated pAkt S473 HTRF, 20 min; stronger effect = lower value; activity change, % for hits at 50 µM; actives 0.32% (n = 360,000); in the data active means activity change below about -80%; inconclusive means mostly about -51% to -80%
#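 Single-point screen (50 µM final compound) in Neuro2A cells stimulated 20 min with 6 nM IGF at 37 deg C. After lysis, Ser473-phosphorylated Akt read by HTRF (ex 330 nm, em 615/665 nm) as the 665/615 ratio.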
# Mm-Cpn inhibitor: blocks the Methanococcus maripaludis chaperonin Mm-Cpn; actives 0.031% (n = 330,000); Potency, µM (top dose mostly 76.9 µM), most hits filed as inhibitors; AID 504842; purified Mm-Cpn ATPase, ADP Transcreener TR-FRET; further: nearly all actives have a fitted effect of over 80% in size
#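 Compound-treated chaperonin, 25 nM final, turns over 10 uM ATP at 37°C for 30 min following a 10 min preincubation; ADP generated competes with ADP-d2 for Eu-cryptate antibody, lowering FRET.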
# BRCA1 expr act: BRCA1 expression activation; actives 1.1% (n = 380,000); MCF7-BRCA1-FFLuc reporter, luminescence, 48 h; response scale: scaled: vehicle 0%, 10 µM genistein 100%; AID 624202; Potency, µM (highest dose often 46.1 µM), usual class: activators; further: nearly all actives have a fitted effect of over 80% in size
#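 MCF7-BRCA1-FFLuc, 2000 cells/well; 2 h attach, 37 °C/5% CO2; compound 48 h; luciferase substrate 15 min; luminescence end-point. Norm. to genistein 10 microM max activation and DMSO; concentration-response curves fitted.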
# CCT modulator: cytosolic chaperonin activity modulation; purified chaperonin ATPase assay, HTRF ADP detection, 30 min; activity change, % (test concentration not listed), hits read low; actives 0.3% (n = 360,000); in the data active means activity change below about -30%
#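 Nucleotide hydrolysis assay: TRiC at 20–40 nM final (set by batch activity) with 10 uM ATP, 30 min at 37 °C, in presence of 76 uM compound. Detection by competitive ADP HTRF, 30 min ambient.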
# A-T KAP1 phos: potential ataxia-telangiectasia treatments restoring KAP-1 phosphorylation | F2112 A-T fibroblasts, KAP-1 phosphorylation AlphaLISA; neocarzinostatin DNA damage 30 min before lysis | Potency, µM (doses to about 57.5 µM), usual class: activators | actives 0.19% (n = 320,000) | AID 485349; further: nearly all actives have a fitted effect of over 45% in size
#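 hTERT-immortalized A-T patient fibroblasts (F2112), 500 cells/well in OPTI-MEM, 1% FBS, got compounds for 60 min, then NCS for 30 min at 37C. Lysates were then assayed for phospho-KAP-1 by AlphaLISA (anti-pKAP1 donor, anti-KAP1 acceptor beads), 6 hr at 25C.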
# A number is an active result; . = inactive; ? = inconclusive; / = no result given; ! = not active in a repeat; [ ] = dose if it differs, or a comment. Unless noted, the call rests on the fitted dose curve; in most records, active means well fitted curve in the direction sought with a large enough effect; inconclusive means small, poorly fitted or top-dose-only effect, or another doubt; inactive means no such curve, though single readings can be large; an effect the other way counts as inactive or inconclusive.
SMILES,pAkt inh,Mm-Cpn inhibitor,BRCA1 expr act,CCT modulator,A-T KAP1 phos
Cn1c(SCC(=O)NCc2ccco2)nnc1-c1ccc(NC(=O)c2ccccc2)cc1,/,/,.,/,/
O=C(COC(=O)c1cnccn1)NCCc1ccc(Cl)cc1,.,.,.,.,.
Nc1nc(NCc2ccccc2Cl)c2[nH]cnc2n1,/,/,.,/,/
CN1C(=O)Cc2cc(S(=O)(=O)CCC(=O)N3CCN(c4cccc(Cl)c4)CC3)ccc21,/,/,.,/,/
COc1ccc2c(c1)CC/C(=C\C=C\c1ccccc1OC)C2=O,.,.,11µM,.,.
NC(=O)C1CCN(c2nc(-c3ccc(C(F)(F)F)cc3)cs2)CC1,/,.,/,/,/
COC(=O)c1cccc(NC(=O)Cc2nc(-c3ccccc3)sc2-c2ccc(C)cc2)c1,.,50µM,.,.,.
Cc1ccc(CN2C(=O)CCC2C(=O)NC(C)C)cc1 (stereo not given),-118.2%,.,.,.,.
O=Cc1ccc(OCc2ccccn2)cc1,.,.,.,.,.
CC(C)NC(=O)c1cc(-c2ccc(Br)cc2)on1,.,.,?,.,.
COc1ccc2oc(=O)c(C(=O)NCCc3c(C)[nH]c4ccc(F)cc34)cc2c1,/,/,.,/,/
O=C(Cn1cc(SCc2ccccc2Cl)c2ccccc21)N1CCOCC1,.,.,11µM,.,.
CCCOc1ccc(C(=O)Nc2ccc3c(c2)OCO3)cc1,.,.,3.16µM,.,.
O=C(NCc1ccc(Cl)cc1Cl)Nc1nc([C@@H]2O[C@H](CO)[C@@H](O)[C@H](O)[C@H]2O)cs1,.,/,.,.,/
Cc1c(C(=O)Nc2ccc(-n3c(C)nc4ccccc4c3=O)cc2)cccc1[N+](=O)[O-],/,/,.,/,/
C(=C\c1ccnc2ccccc12)/c1ccc(N(Cc2ccccc2)Cc2ccccc2)cc1,/,/,.,/,/
CCc1ccc(NC(=O)C2CCCN(S(=O)(=O)c3cnc[nH]3)C2)cc1 (stereo not given),/,.,.,-74,.
O=C(CSc1ccccn1)Nc1ccc2c(c1)OCCO2,.,.,11µM,.,.
CC(C)C(=O)Nc1ccc(NC(=O)c2ccc3c(c2)OCO3)cc1,.,.,.,.,.
O=C(OCC(=O)N1CCCCCC1)c1ccccc1Br,.,.,?,.,.
Cc1ccc(Nc2ncnc3nc[nH]c23)cc1,/,/,11.2µM,/,/
FC(F)(F)c1cccc(OCc2nnc3n2CCC3)c1,.,.,.,.,.
N#Cc1ccc(N2Cc3ccccc3C2=NC(=O)c2cccnc2Cl)cc1,.,.,13µM,.,.
CCOC(=O)c1cc(C#N)c(N2CCN(C)CC2)nc1-c1ccccc1,.,.,.,.,.
COc1ccc(NC(=O)C2=C(C)Nc3nc(SCc4ccccc4)nn3C2c2cc(OC)ccc2OC)cc1 (stereo not given),/,/,.,/,/
SMILES,pAkt inh,Mm-Cpn inhibitor,BRCA1 expr act,CCT modulator,A-T KAP1 phos
CNc1nn(-c2cccc(Cl)c2)nc1N,.,.,10µM,.,.
COc1ccc(C)cc1NC1=C(Cl)C(=O)N(C2CCCCC2)C1=O,.,.,.,.,.
Cc1ccc(OCCN2CCOCC2)cc1C,.,.,.,.,.
CCOc1cccc(OCCCCN2CCOCC2)c1,-108%,.,.,.,.
Cc1cc(NC(=O)CC2CCCC2)ccc1Br,.,.,8.9µM,.,.
CC1=C/C(=C\c2ccc(N(C)C)cc2)c2ccccc21,/,/,.,/,/
CCN(CC)c1ccc(/C=C/c2ccc3ccccc3n2)cc1,/,/,.,/,/
C=C1C=C(C(F)F)n2ncc(C(=O)Nc3ccc(Br)cc3C(F)(F)F)c2N1,/,/,.,/,/
CSC1=C(C#N)C(c2ccc(C)cc2)C2=C(CCCC2=O)N1 (stereo not given),.,.,.,.,.
Cc1ccc(SCC(=O)Nc2ccc(-c3nc4ccccc4[nH]3)cc2)cc1,.,.,3.5µM,.,.
Cc1ccc(/C(O)=C2\C(=O)C(=O)N(CCN(C)C)C2c2ccccc2F)cc1 (stereo not given),.,.,.,.,.
CC(=O)N1N=C(c2ccc(Cl)cc2)CC1c1ccco1 (stereo not given),.,.,.,.,.
COc1cc(NC(=S)N2CCN(C)CC2)cc(OC)c1,.,.,.,.,.
COc1ccc(-c2noc(CSc3nc4ccccc4[nH]3)n2)cc1OC,/,/,.,/,/
CCN(CC)c1ccc(C(=O)Nc2cccc(F)c2)cc1,-115%,.,?,.,.
N#C/C(=C\c1cccs1)C(=O)Nc1nccs1,.,.,14µM,.,.
CCOC(=O)/C(C#N)=C/c1ccc(OCC(=O)Nc2cc(C)ccc2C)c(OC)c1,-82.1%,.,.,.,.
O=C(Nc1ccccc1)c1ccn[nH]1,.,.,7.08µM,.,.
COc1ccc(-c2csc(NC(C)=O)n2)cc1OC,.,.,.,.,.
Cn1nc(C(=O)OCC(=O)NCCc2ccccc2)c2ccccc2c1=O,.,.,.,-32.5,.
COc1ccc(-c2cc(C(=O)Nc3cc(OC)c(OC)c(OC)c3)no2)cc1,.,.,.,-34.0,.
COc1ccc(NC(=O)/C=C/c2cccc(F)c2)cn1,.,.,7.1µM,.,.
COC(=O)CCC(NC(=O)c1cc(C)oc1C)C(=O)OC (stereo not given),-105%,.,.,.,.
CCOC(=O)Cc1ccc2sc(-c3ccccc3)nc2c1,.,.,4.47µM,.,.
Cc1c(C#N)c2ncn(Cc3ccccn3)c(=O)c2n1-c1ccccc1,.,.,.,-79.6,.
SMILES,pAkt inh,Mm-Cpn inhibitor,BRCA1 expr act,CCT modulator,A-T KAP1 phos
Cc1ccc(CSCc2nc3ccccc3[nH]2)cc1,.,.,.,.,.
Cc1ccc(NC(=O)c2ccco2)c([N+](=O)[O-])c1,.,.,7.94µM,.,.
CC1CCC/C(=N\Nc2ccc(Cl)c(C(=O)O)c2)C1 (stereo not given),.,.,5µM,.,.
Cc1ccc(NC(=O)CN(C)C(=O)C(C)OC(=O)CNC(=O)c2ccc(Cl)c([N+](=O)[O-])c2)cc1 (stereo not given),.,.,.,-77,.
O=C(Nc1nc2ccccc2[nH]1)C1CCCC1,.,.,?,.,.
CCCc1cc2c(=O)c(-c3ccccn3)coc2cc1OC,.,.,5.62µM,.,.
Cc1ccnc2cc(Cl)c(Cl)cc12,/,/,.,/,/
O=C(CNCc1ccccc1Cl)Nc1ccc2c(c1)OCCO2,.,.,10µM,.,.
Cc1ccc(C(=O)NCC(=O)OCc2cc(=O)n3nc(C4CCCCC4)sc3n2)cc1,/,/,.,/,/
CCn1cc(C(=O)N[C@H](C(=O)NCCCN2CCOCC2)C(C)C)c(=O)c2cc3c(cc21)OCO3,.,.,.,.,.
O=[N+]([O-])c1cccc(-c2nc3ccc([N+](=O)[O-])cc3[nH]2)c1,.,.,5µM,.,.
Cc1noc(C)c1C(=O)OCC(=O)Nc1ccccc1SCC#N,.,.,.,.,.
COc1ccc(-c2csc(C(O)c3ccccc3)n2)cn1 (stereo not given),.,/,11.2µM,.,/
O=C(O)c1cccc(S(=O)(=O)Nc2ccc3oc(=O)sc3c2)c1,-114%,.,.,.,.
